Shown are actives, neighbours in structure and some others; about 11% of the full set was active somewhere.
Tau fibril FP – blocks human tau fibril formation measured by polarization; P10636; K18 P301L tau heparin fibrillization, Alexa594 FP, 6 h; Potency, µM (doses to about 57.7 µM), most hits filed as inhibitors; 280,000 compounds, 0.39% hits; further: nearly all actives have a fitted effect of over 55% in size
Target sequence (P10636 561-689 P618L limits assumed): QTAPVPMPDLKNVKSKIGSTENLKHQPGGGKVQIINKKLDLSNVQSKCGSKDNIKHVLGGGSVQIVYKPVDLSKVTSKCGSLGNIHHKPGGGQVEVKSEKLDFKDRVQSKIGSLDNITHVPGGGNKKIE
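Quantitative HTS format: compounds meet 15 uM recombinant K18 P301L tau and Alexa 594-tau tracer in 100 mM sodium acetate pH 7; 20 uM heparin triggers fibrillization at 37 C over 6 hr; FP gives the signal.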
Sfp PPTase inh – blocks B. subtilis Sfp PPTase activity; Potency, µM, actives largely listed as inhibitors; 310,000 compounds, 3.5% hits; AID 1490; Biochemical Sfp PPTase activity, qHTS;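 further: the enzyme is Sfp with the accession as filed and its product quenches rhodamine fluorescence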
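Reaction rates are the 30-min fluorescence difference (ex 525, em 598 nm) in wells containing 15 nM Sfp, 5 uM rhodamine-CoA and 12.5 uM BHQ-2-YbbR at pH 7.6 with 10 mM MgCl2.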
Tau ThT inhib – tau fibrillization inhibition (ThT binding). 270,000 compounds, 2.1% hits. recombinant tau K18 P301L, heparin-induced fibrillization, ThT fluorescence. Potency, µM (series often up to 57.4 µM), hits mostly inhibitors. P10636; further: nearly all actives have a fitted effect of over 55% in size
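Tau K18 P301L fragment (15 uM unlabeled plus 0.24 uM Alexa 594-labeled) in 100 mM sodium acetate pH 7 with compound, fibrillization induced by 20 uM heparin for 6 hr at 37 C. Thioflavin T (30 uM) added, fluorescence read after 1 hr (ex 450, em 510 nm).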
Tau fluor cs – counter-screen for tau fibril formation inhibitors. tau K18 P301L (four-repeat tau fragment) Alexa594 fluorescence, heparin fibrillization. Potency, µM (top dose mostly 57.7 µM). 280,000 compounds, 0.93% hits; further: nearly all actives have a fitted effect of over 55% in size
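Human K18 P301L tau (15 uM unlabeled plus 0.24 uM Alexa 594-labeled, final) in 100 mM sodium acetate pH 7 was mixed with compound and 20 uM heparin and incubated 6 hr at 37 C.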
FBPA coupling cs – coupling enzyme interference in Giardia aldolase counter-screen | coupling enzyme system counterscreen, AmpLite Red fluorescence | activity change, negative = inhibition, % at 58.2 µM, hits read low | 290,000 compounds, 0.67% hits; in the data active means activity change below about -30%
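Counterscreen of the coupled detection system alone, without aldolase: glyceraldehyde-3-phosphate coupling enzymes plus AmpLite Red readout. Compounds at 57.5 uM final, 10 min RT preincubation, 20 min RT reaction, fluorescence 525/598 nm.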
G9a block – inhibitors of human histone lysine methyltransferase G9a. 350,000 compounds, 8.8% hits. G9a H3K9 monomethylation, AlphaScreen, 2 h. AID 504332. Q96KQ7. Potency, µM (doses to about 102 µM), hits mostly inhibitors; further: nearly all actives have a fitted effect of over 75% in size
Target sequence (Q96KQ7 913-1193 limits assumed): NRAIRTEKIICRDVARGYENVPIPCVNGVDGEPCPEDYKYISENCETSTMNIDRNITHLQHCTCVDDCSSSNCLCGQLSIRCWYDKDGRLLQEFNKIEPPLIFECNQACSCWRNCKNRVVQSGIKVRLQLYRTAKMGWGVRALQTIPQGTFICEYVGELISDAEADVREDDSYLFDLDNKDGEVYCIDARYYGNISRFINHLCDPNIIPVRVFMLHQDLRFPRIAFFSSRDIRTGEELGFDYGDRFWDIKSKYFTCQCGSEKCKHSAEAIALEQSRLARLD
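Readings reflect AlphaScreen signal from monomethyl-H3K9 antibody detection. HMT at 20 nM; substrate b-H3K9 500 nM; cofactor SAM 20 uM; 2 h RT reaction; compounds tested as titrations in qHTS with 15 min preincubation.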
Numbers stand for hits; . = inactive; ? = inconclusive; / = no result shown; [ ] = another dose, or the depositor's remark. Unless noted, the call rests on the fitted dose curve; in most records, active means well fitted curve in the direction sought with a large enough effect; inconclusive means small, poorly fitted or top-dose-only effect, or another doubt; inactive means no such curve, though single readings can be large; an effect the other way counts as inactive or inconclusive.

SMILES | Tau fibril FP | Sfp PPTase inh | Tau ThT inhib | Tau fluor cs | FBPA coupling cs | G9a block
CC(/C=C/c1ccccc1)=N\Nc1nc(-c2ccccc2)cs1 | . | . | 7.94µM | 11.2µM[quencher] | . | .
Cc1ccc(C2N(C)C(=O)c3ccccc3N2C)cc1 (centres undefined) | / | . | / | / | . | .
CON(C)C(=O)c1nnc2c3ccccc3n(S(=O)(=O)c3ccc(C)cc3)c2n1 | .[11.6 µM] | . | .[11.5 µM] | .[11.6 µM] | . | /
Cc1ccsc1/C=C/C1=Cc2c(sc(NC(=O)CSc3n[nH]c(N)n3)c2C#N)C(C)(C)C1 | . | 40µM | 16µM | ? | . | 35µM
Cc1oc2ncn(C)c(=O)c2c1C(=O)N(C)c1ccccc1F | . | / | . | . | / | .
CCC(CC)C(=O)Nc1ccc2nc(SCC(=O)N3CCCC3)sc2c1 | . | / | . | . | / | .
COc1ccc(-n2c(C)c([N+](=O)[O-])c3ccc(O)c(CN(C)C)c32)cc1 | . | . | . | . | . | ?
CC(=O)/C=C\C1[C@]2(C)CCCC(C)(C)C2CC[C@@]1(C)O (some centres undefined) | . | . | . | . | . | /
CCn1c(N)c(C(=O)NCCCOC)sc1=S | ? | 20µM | . | . | . | 28µM
O=C(CN(Cc1ccc2c(c1)OCO2)C(=O)CSc1nc2ccccc2o1)NC1CCCCC1 | . | 79µM | . | . | . | .[2.33 µM]
COc1ccc(CNCc2ccc3c(c2)OCO3)c(OC)c1OC | / | . | / | / | . | 44.7µM
CC(C)CNC(=O)C(=O)NNC(=O)c1ccco1 | . | . | . | . | . | 11µM
O=C1CCCCC/C1=N/Nc1ccc(OCc2ccccc2)cc1 | . | . | 11µM | ? | . | 32µM
Cc1cc(NC(=O)c2ccccc2)sc1C | . | 50µM | ? | . | . | 16µM
CC(C)c1nc2sc(C(=O)O)c(N)c2c2c1CCCC2 | . | 56µM | . | . | . | ?
Cc1ccc(S(=O)(=O)N2CC=C(C(=O)NC3CC3)CC2)cc1 | . | . | / | . | . | ?
CCC(=O)N1N=C(c2ccc(NS(C)(=O)=O)cc2)CC1c1ccc(N(C)C)cc1 (centres undefined) | . | . | . | . | . | 45µM
CCOC(=O)CSC1=C(C#N)C(c2ccc3c(c2)OCO3)CC(=O)N1 (centres undefined) | . | . | . | . | . | .
COc1ccc(Cl)cc1C(=O)CSc1nc(N)cc(N)n1 | . | . | . | . | . | 50µM
CC(=O)C1=C(C)N(Cc2ccccc2)C(=O)N[C@@H]1c1cccc(C(F)(F)F)c1 | . | . | ? | . | . | 50µM
COc1ccc(CCN(C)C(=O)COC(=O)/C=C/c2ccc(C)o2)cc1OC | / | / | / | / | / | 35µM
COc1ccc(C2NC(=O)NC(C)=C2C(C)=O)cc1 (centres undefined) | . | . | . | . | . | 12.6µM
CCc1ccccc1NC(=O)CSc1ncccc1C(=O)O | . | / | . | . | / | .
CCOC(=O)c1ccc(-n2c(N)c(C(=O)OC)c3nc4ccccc4nc32)cc1 | . | / | . | . | / | .
Cc1ccc(NC(=O)CN2CCN(C(=O)c3ccco3)CC2)cc1 | / | . | / | / | . | .
SMILES | Tau fibril FP | Sfp PPTase inh | Tau ThT inhib | Tau fluor cs | FBPA coupling cs | G9a block
CCOc1cccc(C(=O)Nc2nnc(-c3ccco3)s2)c1 | . | . | . | . | . | 56.2µM
O=C(Cn1c(SCc2ccccc2F)nc2ccncc21)Nc1ccccc1C(F)(F)F | . | / | . | . | / | .
CCc1ccc2c(c1)C1(C(=O)N2)N2CCCC2C(C(=O)c2ccc3ccccc3c2)C12C(=O)Nc1ccccc12 (centres undefined) | . | . | ? | . | . | 14µM
COCCCNC(=S)NNC(=S)Nc1ccccc1 | . | 45µM | . | . | . | /
COc1ccc(-c2nc(CSCC(=O)NCCCN3CCCC3=O)c(C)o2)cc1OC | / | . | / | / | . | .
Cc1nn(-c2ccc3nncn3n2)c(C)c1CCC(=O)Nc1ccc(OC(F)(F)F)cc1 | . | / | ? | . | / | .
Cc1ccc(Cn2c(CNS(=O)(=O)c3c(C)cc(C)cc3C)nc3cccnc32)cc1 | . | / | . | . | / | ?
CCOC(=O)c1cnc(SCC(=O)N2CCC(C(N)=O)CC2)nc1N | . | . | . | . | . | 50µM
CN1CCc2cc(Cl)c(O)cc2C(c2ccccc2)C1 (centres undefined) | . | / | . | . | / | .[12.7 µM]
CCn1c(N)c(C(=O)N2CCOCC2)sc1=S | ? | 45µM | . | . | . | 10µM
Cc1ccc(NC(=O)C2CCCN(c3nnc(C)c4c(C)n(-c5ccccc5)nc34)C2)cc1Cl (centres undefined) | . | / | . | . | / | .
COc1ccc(/C(O)=C2/C(=O)C(=O)N(CCN(C)C)C2c2ccc(OC)c(OC)c2)c(C)c1 (centres undefined) | . | . | . | . | . | 40µM
CCn1cc(C(=O)NCCCN2CCN(C)CC2)c(=O)c2cc(S(=O)(=O)N3CCc4ccccc4C3)ccc21 | . | . | . | . | . | ?
Cc1nnc(N2C(=O)c3oc4ccccc4c(=O)c3C2c2ccco2)s1 (centres undefined) | . | ? | . | . | . | 20µM
COC(=O)C(N)Cc1ccc(Cl)cc1 (centres undefined) | . | / | . | . | / | .
N#C/C(=C\c1cccc([N+](=O)[O-])c1)C(=O)NCc1ccc(Cl)cc1 | . | ? | ? | . | . | 50µM
CCOC(=O)C1CCN(C(=S)Nc2cccc(C)c2C)CC1 | . | . | . | . | . | .
CC(C)c1ccc(-c2c(C#N)c(N)nc3c2CCCCC3)cc1 | . | . | . | . | . | 1.8µM
Cc1c(C(=O)OCC(=O)Nc2ccc(C(=O)N(C)C)cc2)oc2ccccc12 | / | . | / | / | . | /
CC(=O)C1=C(c2ccccc2)NC(=O)NC1c1ccccc1 (centres undefined) | / | . | / | / | . | /
CC(=O)N1CCc2nc3sc(C(=O)c4ccc(F)cc4)c(N)c3c(C(F)(F)F)c2C1 | . | / | 4.47µM | . | / | .
COc1ccc(-c2nnc3n2N=C(c2ccccc2OC)CS3)cc1OC | / | . | / | / | . | /
COc1ccc(CCNC(=O)c2cc3c(=O)n4cccc(C)c4nc3s2)cc1OC | / | . | / | / | . | 28µM
Cn1c(N)c(C(=O)Nc2ccc(-c3ccccc3)cc2)sc1=S | . | 3.2µM | . | . | . | 8.9µM
C/C(=N\N(c1ccccc1)c1ccccc1)c1ccc(O)cc1 | / | . | / | / | . | 79.4µM
Cc1cc(C)n(-c2ccc(C(=O)Nc3cc(S(=O)(=O)N(C)C)ccc3Cl)cc2)n1 | . | . | . | . | . | 79µM
Cc1cccc(N2CCN(C(=O)CN3CCOc4ccccc43)CC2C)c1 (centres undefined) | . | . | ? | . | . | 50µM
Cc1ccc2c(Sc3ccc(Cl)cc3)c(C(=O)NCCC(C)C)[nH]c2c1 | . | / | ? | ? | / | .
